# SMN2 splice enh = increases expression of the SMN2 splice variant | AID 1458 | Potency, µM (titrated, usually from 46.1 µM), most hits filed as activators | HEK293 SMN2-luciferase splicing reporter, luminescence, 30-36 h | 210,000 compounds, 2.8% hits; further: nearly all actives have a fitted effect of over 55% in size
#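 HEK293 cells carry an SMN2 minigene-luciferase reporter in which exon 7 inclusion puts luciferase in frame. Cells were seeded at 2000 cells/well, attached for 10-12 hours, then exposed to compounds for 30-36 hours at 37C before ONE-Glo luminescence.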
# ELG1 genotox = inducers of genotoxicity in HEK293T ELG1-luciferase cells. HEK293T ELG1-luciferase reporter, luminescence, 16 h. Potency, µM (doses to about 46 µM), usual class: activators. 330,000 compounds, 1.3% hits. AID 504466; further: nearly all actives have a fitted effect of over 60% in size
#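 HEK293T cells expressing luciferase-tagged ELG1 were exposed to compound or DMSO vehicle for 16 hr at 37 °C and 5% CO2. Luciferase activity was then measured with ONE-Glo after 30 min at room temperature.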
# FLuc modulator = inhibits or activates purified firefly luciferase, miR-21 counter-screen | P08659 | purified FLuc, Km substrates, luminescence inhibition | Potency, µM (series often up to 57.5 µM), usual class: inhibitors | 360,000 compounds, 6.9% hits | AID 588342; further: nearly all actives have a fitted effect of over 55% in size
# Target sequence (P08659 whole entry, looked up): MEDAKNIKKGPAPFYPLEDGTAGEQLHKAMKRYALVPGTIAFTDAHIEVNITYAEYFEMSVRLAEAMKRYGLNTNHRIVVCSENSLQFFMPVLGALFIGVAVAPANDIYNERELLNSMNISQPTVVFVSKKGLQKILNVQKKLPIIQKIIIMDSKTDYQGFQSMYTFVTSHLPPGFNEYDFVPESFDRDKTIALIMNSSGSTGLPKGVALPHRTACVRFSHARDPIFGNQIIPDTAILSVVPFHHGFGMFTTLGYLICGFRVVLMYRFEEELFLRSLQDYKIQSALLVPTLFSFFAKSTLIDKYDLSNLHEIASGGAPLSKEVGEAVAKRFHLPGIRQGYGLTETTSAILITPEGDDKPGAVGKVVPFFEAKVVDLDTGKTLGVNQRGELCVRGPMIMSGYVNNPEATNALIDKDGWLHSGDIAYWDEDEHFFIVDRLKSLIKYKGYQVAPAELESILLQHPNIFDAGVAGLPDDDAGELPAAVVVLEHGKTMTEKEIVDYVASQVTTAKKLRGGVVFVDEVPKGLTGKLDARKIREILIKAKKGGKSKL
#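 Purified P. pyralis luciferase, 10 nM final, with Km-level 10 uM D-luciferin and 10 uM ATP in 50 mM Tris acetate pH 7.5, 10 mM Mg acetate, 0.01% Tween-20, 0.05% BSA; 6-point qHTS titration about 60 µM downward; luminescence read.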
# ELG1 repair inh = ELG1-dependent DNA repair inhibition. 330,000 compounds, 2.3% hits. AID 504467. Potency, µM (doses to about 46.1 µM), hits mostly inhibitors. HEK293T ELG1-luciferase reporter, luminescence, 16 h; DNA damage induced by 5-fluorouridine; further: nearly all actives have a fitted effect of over 55% in size
#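 Luminescence from the luciferase reporter, measured 30 min after ONE-Glo reagent at room temperature, was the read-out. Beforehand, 2,000 cells per well were exposed for 16 hr at 37 °C to 5-fluorouridine together with compound or vehicle.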
# Rab9 promoter act = activators of Rab9 promoter. Huh7 Rab9 promoter-luciferase reporter, luminescence, 24 h. Potency, µM (highest dose often 9.22 µM), usual class: activators. 320,000 compounds, 2.8% hits. AID 485297; further: nearly all actives have a fitted effect of over 60% in size
#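 Measured in stably transfected Huh7 cells bearing a Rab9 promoter–luciferase construct: 24 h compound treatment at 37 °C, followed by luminescence detection.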
# NPC1 prom act = activates the NPC1 promoter; Huh7 NPC1 promoter luciferase reporter, 24 h; Potency, µM (titrated, usually from 9.22 µM), usual class: activators; 320,000 compounds, 2.4% hits; further: nearly all actives have a fitted effect of over 60% in size
#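 NPC1 promoter–luciferase Huh7 cells; 24 h compound; luminescence.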
# A number is an active result; . = inactive; ? = inconclusive; / = no result shown; [ ] = remark or other dose. Shown are actives, neighbours in structure and some others; about 9.4% of the full set was active somewhere. The call rests on the fitted dose curve; in most records, active means well fitted curve in the direction sought with a large enough effect; inconclusive means small, poorly fitted or top-dose-only effect, or another doubt; inactive means no such curve, though single readings can be large; an effect the other way counts as inactive or inconclusive.
SMILES,SMN2 splice enh,ELG1 genotox,FLuc modulator,ELG1 repair inh,Rab9 promoter act,NPC1 prom act
CC(=O)Nc1ccc(NC(=O)C(=O)c2cn(CC(=O)N3CCCCC3)c3ccccc23)cc1,.,.,.,.,.,.
COCCN(Cc1ccccc1)C(=O)c1cc(-c2ccc(OC)c(OC)c2)nc2ccccc12,/,.,.,12µM,.,.
Cc1ccc(CCNC(=O)c2cc3c(=O)oc4ccccc4c3s2)cc1,.,/,.,/,/,/
Cc1cccc(CCNC(=O)c2ccc3c(c2)N(Cc2ccccc2F)C(=O)c2ccccc2S3)c1,/,/,.,/,/,/
Cc1noc(/C=C/c2ccco2)c1S(=O)(=O)N1CCC(C(=O)Nc2ccc(F)cc2F)CC1,.,/,.,/,/,/
NC(=O)C[C@H](N)C(N)=O,.[9.22 µM],/,/,/,/,/
COc1ccc(NC(=O)c2ccc3c(c2)OCCO3)cc1OC,/,5.6µM,2.7µM,?,2.2µM,1.4µM
COc1ccc(Nc2nc(-c3ccccc3)nc3ccccc23)c(OC)c1,.,.,.,?,.,.
O=C1/C(=C/c2cccc(F)c2)CSc2sccc21,.,.,.,.,.,.
Clc1ccc(C2=NNC(=NCC3CCCO3)SC2)cc1 (stereo not given),11µM,.,12µM,?,?,3.2µM
COc1ccc(NC(=O)COc2cccc3c2OC(C)(C)C3)cc1OC,/,.,.,?,.,.
Cc1cc(C(=O)CSc2nncn2C)c(C)n1-c1ccccc1,11.2µM,.,8.49µM,?,0.447µM,2µM
COc1cc(-c2cc(C(=O)O)c3cc4c(cc3n2)OCCO4)cc(OC)c1OC,.,.,.,.,.,.
COc1ccccc1NC(=O)Cn1c(=O)n(CC2CCC(C(=O)NCCc3ccccc3)CC2)c(=O)c2ccccc21 (stereo not given),.,/,.,/,/,/
O=C(NCc1ccccc1Cl)c1ccc2ccccc2n1,/,?,15.1µM,?,?,?
COc1ccc(NC(=O)C(=O)c2cc(C)n(-c3ccc(C)cc3)c2C)cc1Cl,/,/,.,/,/,/
COc1cccc(/C=C/C(=O)NNC(=O)c2ccncc2)c1OC,/,.,21.3µM,?,.,.
CNC(=O)c1c(NC(=O)/C=C/c2ccccc2Cl)sc2c1CCC2,/,/,9.5µM,/,/,/
CCc1ccccc1NC(=O)CSc1nc2ncccc2o1,/,/,.,/,/,/
C[C@]12C[C@@](C)(C=C1/C=C/c1ccc(C(F)(F)F)cc1)C(=O)C[C@H]2c1ccc(C(F)(F)F)cc1,.,/,/,/,/,/
c1c[nH]cn1,.,/,/,/,/,/
COc1ccc(N=C2SC(CC(=O)Nc3ccccc3F)C(=O)N2Cc2ccco2)cc1 (stereo not given),.,.,.,23µM,.,.
Cc1ccc(/C=C2\SC(=S)N(CCCC(=O)Nc3cccc(C(=O)O)c3)C2=O)cc1,/,.,.,.,.,.
O=C(N/N=C1\CCc2ccccc21)c1ccccc1Cl,10µM,18µM,11µM,?,2.8µM,2.2µM
COc1cccc(C(=O)Nc2cccc(-c3ccc4nncn4n3)c2)c1OC,.,.,?,?,.,.
SMILES,SMN2 splice enh,ELG1 genotox,FLuc modulator,ELG1 repair inh,Rab9 promoter act,NPC1 prom act
O=C1/C(=C/c2ccc(N3CCCC3)cc2)NC(=S)N1C1CC1,.,.,12µM,?,?,.
CCC12CN3CC(C)(CN(C1)C3c1ccc(O)cc1O)C2=O (stereo not given),.,/,.,/,/,/
Cc1ccc2[nH]c3c(=O)n(Cc4ccncc4)cnc3c2c1,.,.,.,.,.,.
COc1ccccc1NC(=O)COc1ccc(C(=O)NCc2ccccc2)cc1OC,/,.,.,26µM,.,.
O=C(NCCCN1CCOCC1)c1ccc(-n2nc(C(F)(F)F)cc2-c2cccs2)cc1,.,.,.,15µM,.,.
CCN(C(=O)Cn1c(=O)n(-c2ccccc2)c(=O)c2ccc(C(=O)NCc3ccc4c(c3)OCO4)cc21)c1cccc(C)c1,.,/,.,/,/,/
Cc1cc2cc(CN(Cc3ccco3)C(=O)NCc3ccccc3)c(=O)[nH]c2cc1C,.,.,.,?,.,.
CCCC(=O)Nc1ccc(C(=O)COC(=O)C2=COCCO2)cc1,/,.,?,.,.,.
CCOC(=O)c1cccc(NC(=O)c2cc3ccccc3o2)c1,/,.,5.4µM,?,1.3µM,?
CC(C)(C)c1ccc(C(=O)NCc2nnc(SCC(=O)NC3CCCC3)o2)cc1,/,.,?,.,.,.
O=C(NCC(c1cccnc1)N1CCN(Cc2ccccc2)CC1)C(=O)Nc1cccc(Cl)c1 (stereo not given),/,/,.,/,/,/
Cc1ccc(CNC(=O)c2ccc3c(c2)NC(=O)C(CS(=O)(=O)Cc2ccc(F)cc2)N3)cc1 (stereo not given),/,/,.,/,/,/
Clc1ccc(C2Nc3cccc4cccc(c34)N2)cc1,/,.,19µM,?,.,.
CCSc1nnc(Nc2ccc(C)cc2)s1,?,?,9.53µM,?,2.82µM,3.55µM
CCn1c(SCC(=O)NCc2cccs2)nnc1-c1ccncc1,.,.,.,.,?,.
Cn1c(Sc2ccc(Cl)cc2)c(C=O)c2ccccc21,.,.,.,7.31µM,.,.
c1cncc(-c2nc(-c3cccs3)cs2)c1,.,.,26.9µM,?,.,.
CCc1ccc(/C=C2/Sc3ccccc3N(CC(=O)NCCCN3CCOCC3)C2=O)cc1,/,.,19µM,.,.,.
Cc1nnc(NC(=O)c2cc3ccccc3o2)s1,/,?,6.01µM,?,?,?
Cc1cc(C)cc(NC(=O)C(=O)NCC(c2ccc3c(c2)OCO3)N2CCN(C)CC2)c1 (stereo not given),/,/,.,/,/,/
Cc1ccc2nc(C)cc(SCC(=O)N/N=C/c3ccco3)c2c1,/,.,.,.,.,.
COc1ccccc1CNc1ccc(-c2nc(C)no2)cc1[N+](=O)[O-],/,/,13µM,/,/,/
O=C(O)c1ccc(/C=C2\SC(=S)N(NC(=O)c3ccccc3)C2=O)cc1,/,.,?,.,.[1.84 µM],.
O=C(O)c1cc(-c2cc(C(=O)O)c3ccccc3n2)nc2ccccc12,/,.,?,.,.,.
Cc1ccc(C(=O)N(c2ccc(C)cc2)S(=O)(=O)c2ccc(Cl)cc2)cc1,.,/,.,/,/,/
SMILES,SMN2 splice enh,ELG1 genotox,FLuc modulator,ELG1 repair inh,Rab9 promoter act,NPC1 prom act
CC(C)(C)C(=O)Nc1ccc(-c2nc3ccccc3c(=O)o2)cc1,/,.,0.11µM,?,.,.
CC(C)(C)c1ccc(C(=O)Nc2nnc3n2CCS3)cc1,/,/,6.01µM,/,/,/
O=C(Nc1nc2ccccc2c(=O)s1)c1ccc(F)cc1Cl,/,.,3.79µM,?,.,.
COc1ccc(Cn2c(C3CC3)nc3ccc(NC(=O)C4CC4)cc3c2=O)cc1,11µM,2.6µM,4.3µM,?,1.6µM,1.4µM
CC(CNC(=O)C1CCN(C(=O)N2CCOc3ccc(Cl)cc32)CC1)c1ccccc1 (stereo not given),/,/,.,/,/,/
COc1ccc(/C=N\NC(=O)/C(=C\Nc2nccc(C)n2)NC(=O)c2ccccc2)cc1,.,.,15.1µM,.,.,.

# Source: PubChem BioAssay
